According to ChEMBL document CHEMBL1157539, “Thousands of chemical starting points for antimalarial lead identification” (Nature, 2010):

Legend:
Assay type in all cases: functional
Plasmodium falciparum [1] = assay: GSK_TCMDC: Inhibition of Plasmodium falciparum 3D7 in whole red blood cells, using parasite LDH activity as an index of growth. Test compounds present at 2uM
Plasmodium falciparum [2] = assay: GSK_TCMDC: Inhibition of Plasmodium falciparum Dd2 in whole red blood cells, using parasite LDH activity as an index of growth. Test compounds present at 2uM
HepG2 = assay: GSK_TCMDC: Percent inhibition of human HepG2 cell line. Test compounds present at 10uM.

Structure (SMILES)	Inhibition (Plasmodium falciparum [1]) [%]	Inhibition (Plasmodium falciparum [2]) [%]	Inhibition (HepG2) [%]
O=C(COc1ccccc1Cc1ccccc1)Nc1cc(Cl)ccc1-n1cncn1	92	93	5
CN(C)c1ccc(C(c2ccc(N(C)C)cc2)c2cc([N+](=O)[O-])ccc2Cl)cc1	96	67	0
O=C(NCC1CCC(C(=O)NCCN2CCCCC2)CC1)c1ccc(O)c(-c2ccc(Cl)c(Cl)c2)c1 (stereo not drawn)	91	22	0
CCc1cccc2sc(N3CCN(C(=O)c4ccc([N+](=O)[O-])o4)CC3)nc12	97	94	2
COc1cc2nc(NC3CCN(Cc4ccccc4)CC3)nc(N)c2cc1OC	100	30	27
Cc1cc(C)c(C(=O)Nc2n[nH]c3nnc(-c4cccc(F)c4F)cc23)c(C)c1	90	0	0
CCOc1c(OC)ccc2c1CCN(CCN1CCC(CNC(=O)c3ccc(-c4ccc(C(F)(F)F)cc4)cc3)CC1)C2	100	21	54
CCCOc1c(CCNCCCCNCCc2ccc3ccccc3c2OCCC)ccc2ccccc12.CS(=O)(=O)O	100	78	100
CC(=NNC(=N)N)c1ccc2c(ccc3ccccc32)c1.Cl	100	15	47
CC(C)CCNc1nc2ccccc2nc1Nc1cccc(C(F)(F)F)c1	98	99	12
CN1CCN(c2ccnc3ccc(NC(=O)Nc4ccc(-c5ccncc5)c(C#N)c4)cc23)CC1	100	99	32
